SMILES strings stand for the structures. Records with an inconclusive call do not appear. Active and inactive are the calls of the source. Calls follow the shape of the full dose curve.
% is scaled to controls: 0 for no effect and ±100 for the full control effect.

This assay deals with Peroxisome proliferator-activated receptor gamma (Homo sapiens) (UniProt P37231). The assay can be described thus: qHTS assay to identify small molecule antagonists of the peroxisome proliferator-activated receptor gamma (PPARg) signaling pathway (AID 743191). Also: nearly all actives have a fitted effect of over 30% in size. To be noted: HEK293H PPARg-UAS-bla, beta-lactamase ratio, antagonist, 17 h; series mostly up to 62.6 µM; ratio activity, negative = inhibition: at the top concentration. The text has this: U.S. Tox21 Program National Center for Advancing Translational Sciences [NCATS] NIH Chemical Genomics Center [NCGC] U.S. Environmental Protection Agency [EPA] National Institutes of Environmental Health Sciences [NIEHS] National Toxicology Program [NTP] U.S. Food and Drug Administration [FDA] Tox21 Assay Overview: The peroxisome proliferator-activated receptors (PPARs) are lipid-activated transcription factors of the nuclear receptor superfamily with three distinct subtypes namely PPAR alpha, PPAR delta (also called PPAR beta) and PPAR gamma (PPARg). All these subtypes heterodimerize with Retinoid X receptor (RXR) and these heterodimers regulate transcription of various genes. PPAR-gamma receptor (glitazone receptor) is involved in the regulation of glucose and lipid metabolism. To identify the compounds that inhibit PPAR-gamma signaling, GeneBLAzer PPAR gamma UAS-bla HEK293H cell line (Invitrogen, Carlsbad, CA, USA) containing a beta-lactamase reporter gene under control of an Upstream Activator Sequence (UAS) was used to screen the Tox21 compound library.
Sequence of Peroxisome proliferator-activated receptor gamma (Homo sapiens) (P37231 whole entry, looked up): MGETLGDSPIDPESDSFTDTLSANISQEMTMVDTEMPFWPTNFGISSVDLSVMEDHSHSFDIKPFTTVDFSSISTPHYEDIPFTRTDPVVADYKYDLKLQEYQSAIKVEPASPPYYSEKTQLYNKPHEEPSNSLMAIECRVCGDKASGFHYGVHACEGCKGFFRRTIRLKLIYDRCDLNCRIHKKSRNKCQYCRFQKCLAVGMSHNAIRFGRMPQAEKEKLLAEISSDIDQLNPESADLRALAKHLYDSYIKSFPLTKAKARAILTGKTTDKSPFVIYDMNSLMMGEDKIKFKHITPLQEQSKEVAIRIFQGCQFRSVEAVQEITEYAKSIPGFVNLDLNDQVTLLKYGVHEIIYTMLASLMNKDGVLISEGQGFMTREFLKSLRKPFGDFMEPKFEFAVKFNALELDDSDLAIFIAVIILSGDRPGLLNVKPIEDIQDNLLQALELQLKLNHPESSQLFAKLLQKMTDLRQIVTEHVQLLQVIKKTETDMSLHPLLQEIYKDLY
Tox21 Assay Protocol Summary: PPARg-bla cells were dispensed at 3000 cells/6uL/well in 1536-well black wall/clear bottom plates using a Multidrop Combi (Thermo Fisher Scientific, Waltham, MA) dispenser. After the assay plates were incubated at 37C and 5% CO2 for 5 h, 23 nL of compounds dissolved in DMSO, positive controls or DMSO only was transferred to the assay plate by a Pintool station (Kalypsys, San Diego, CA). The assay plates were incubated at 37C for 17 h. After 1 uL of LiveBLAzerTM B/G FRET substrate was added using a Bioraptr Flying Reagent Dispenser (FRD) workstation (Beckman Coulter, Indianapolis, IN, USA), the plates were incubated at room temperature for 1 h, and fluorescence intensity was measured by an Envision plate reader (PerkinElmer, Shelton, CT).
In general terms: In qHTS, concentration-response curves come from the screen itself.
As for `CC(C)(C)N(CCO)CCO`, the “ratio activity, negative = inhibition” value is 10.7% [at 81.1 µM] (inactive).
Under `CC(=O)O[C@H](CC(=O)[O-])C[N+](C)(C)C` stands 3.91% (inactive).
Take `CSc1ccc(C=O)cc1`: the “ratio activity, negative = inhibition” value is 7.29% (inactive).
The value for `CC(C)CCCC(C)NCCC(C)C` (stereo not given) was 3.64% (inactive); that for `O=C(O)C(O)[C@H](O)[C@@H](O)[C@H](O)[C@H](O)CO` (stereo not given in full) was 15.9% [at 81.1 µM] (inactive).
The value for `COCc1ccc(COC)cc1` was -15.2% (inactive); that for `NCCN1CCNC1=O` was 7.31% (inactive); that for `CCCCCCCCCCCl` was 2.7% [at 81.1 µM] (inactive).
In the case of `CC(=O)OC(C)(C)C`, the “ratio activity, negative = inhibition” value was 3.93% (inactive).
The value for `NC(=O)c1ncn([C@@H]2O[C@H](CO)[C@@H](O)[C@H]2O)c1N` was 1.19% (inactive); that for `CCCCCCCCCCCCCCCCCC(=O)OCCCCCCCCCCCCCC(C)C` was 3.24% (inactive); that for `OC1OC[C@@H](O)[C@H](O)[C@H]1O` (stereo not given in full) was 4.86% (inactive).
Under `Cc1ccccc1Br` stands 7.53% (inactive).
The value for `CCN1CCN(c2cc3c(cc2F)c(=O)c(C(=O)O)cn3C2CC2)CC1` was 4.89% (inactive); that for `Cc1ccc(Nc2ccc(O)c3c2C(=O)c2ccccc2C3=O)cc1` was 2.82% (inactive); that for `Cc1onc(-c2ccccc2)c1-c1ccc(S(N)(=O)=O)cc1` was 0.922% (inactive).
On to `Nc1cc(N)cc(C(=O)O)c1`, for which the “ratio activity, negative = inhibition” value is 12.3% (inactive).
Regarding `Cc1cc(C)cc(OCC2CNC(=O)O2)c1` (stereo not given), the “ratio activity, negative = inhibition” value was -1.48% (inactive).
On to `C=C(C)C(=O)OCCC(C)OC(=O)C(=C)C` (stereo not given), for which the “ratio activity, negative = inhibition” value is 0.833% (inactive).
Turning to `O=C(O)C1CCC1`, the “ratio activity, negative = inhibition” value is 15.1% (inactive).
Regarding `CC(C)(O)C(=O)c1ccc(OCCO)cc1`, the “ratio activity, negative = inhibition” value is -10.3% (inactive).
The value for `FC(F)(F)C(F)(F)C(F)(F)C(F)(F)C(F)(F)C(F)(F)C(F)(F)C(F)(F)C(F)(F)C(F)(F)F` was -8.26% [at 5.95 µM] (inactive); that for `CCn1cc(C(=O)O)c(=O)c2cc(F)c(N3CCN(C)CC3)cc21` was 5.83% [at 29.1 µM] (inactive).
The value for `CC(C)c1ccc2oc3nc(N)c(C(=O)O)cc3c(=O)c2c1` was -6.08% (inactive); that for `CC(C)CCOC(=O)CC(C)C` was -1.01% (inactive).
For `CCO[Si](CCCN=C=O)(OCC)OCC`, the “ratio activity, negative = inhibition” value is -17% (inactive).
The value for `CCCCN(CCO)CCO` was -8.27% (inactive); that for `O=C(O)c1ccc[n+]([O-])c1` was 0.461% (inactive); that for `CC(CCO)CCCC(C)(C)O` (stereo not given) was 7.08% (inactive).
Under `CCCCNc1ccccc1` stands 10.1% (inactive); under `C=C[Si](OC)(OC)OC`, -0.567% (inactive).
Under `CC(C)CCCCCCN` stands 10.2% (inactive).
Turning to `CCC(=O)/C=C/c1ccc(OC)cc1`, the “ratio activity, negative = inhibition” value is -2.76% (inactive).
Consider `Cc1nccn1CC1CCc2c(c3ccccc3n2C)C1=O` (stereo not given), for which the “ratio activity, negative = inhibition” value was -7.7% (inactive).
As for `Nc1[nH]c(=O)ncc1F`, the “ratio activity, negative = inhibition” value is 2.01% (inactive).
With `COC(C(=O)O)c1ccccc1` (stereo not given), the “ratio activity, negative = inhibition” value was 10.8% (inactive).
Take `O=C1CC2(CCCC2)CC(=O)N1`: the “ratio activity, negative = inhibition” value is -0.984% (inactive).
The value for `CC(C)(O)c1ccccc1` was 2.37% (inactive); that for `NC(=O)Nc1nc2ccccc2[nH]1` was 1.6% (inactive); that for `NC(=O)CCCCC1CCSS1` (stereo not given) was 4.67% (inactive).

The values above are taken from PubChem BioAssay (Tox21).
